Experimental data taken from ChEMBL document CHEMBL1157539, “Thousands of chemical starting points for antimalarial lead identification” (Nature, 2010).

What was measured:
Assay type in all cases: functional
Plasmodium falciparum [1] = test: GSK_TCMDC: Inhibition of Plasmodium falciparum 3D7 in whole red blood cells, using parasite LDH activity as an index of growth. Test compounds present at 2uM
Plasmodium falciparum [2] = test: GSK_TCMDC: Inhibition of Plasmodium falciparum Dd2 in whole red blood cells, using parasite LDH activity as an index of growth. Test compounds present at 2uM
HepG2 = test: GSK_TCMDC: Percent inhibition of human HepG2 cell line. Test compounds present at 10uM.

SMILES	Inhibition (Plasmodium falciparum [1])	Inhibition (Plasmodium falciparum [2])	Inhibition (HepG2)
Cc1ccc(-c2nnc(Nc3ccc(OCC(N)=O)cc3)c3ccccc23)cc1S(=O)(=O)NCC1CCCO1 (stereo not given)	92%	70%	0%
CN(C)CCN1CCN(Cc2cccc(-c3csc(-c4nc5ccccc5[nH]4)c3)c2)CC1.O=C(O)C(F)(F)F	100%	97%	28%
O=C(O)C(F)(F)F.O=C1CCCN1CCCNCc1ccc(-c2ccc(-c3nc4cc(C(F)(F)F)ccc4[nH]3)cc2)cc1	100%	98%	10%
N#Cc1ccc(N/C(=N\c2ccc(-c3ccccc3)cc2)NC2CCCc3ccccc32)c(O)c1 (stereo not given)	99%	98%	0%
CC(C)NCC(O)COc1ccc(Cc2ccc(OCC(O)CNC(C)C)cc2)cc1.Cl (stereo not given)	100%	18%	0%
CCN(CC)CCN(Cc1ccc(-c2ccc(C(F)(F)F)cc2)cc1)C(=O)c1c[nH]c2ccc(Br)cc12	90%	74%	80%
O=C(O)C(F)(F)F.c1cc(-c2ccc(CNCc3ccc(-c4csnn4)cc3)cc2)cc(-c2nc3ccccc3[nH]2)c1	100%	96%	60%
CC(C)Cn1cc(C2CCN(CCN3CCC(CNC(=O)c4ccc(-c5ccc(C(F)(F)F)cc5)cc4)CC3)CC2)c2ccccc21	100%	87%	100%
COc1ccc2nccc([C@@H](O)CN3CCC(NCc4cc5cccc6c5n(c4=O)CCC6)CC3)c2c1.O=C(O)C(=O)O	98%	97%	33%
O=C(NCCN1CCC(c2ccncc2)CC1)c1cccc(Nc2nccc(Nc3ccc(Oc4ccccc4)cc3)n2)c1	100%	91%	60%
CCOC(=O)c1cc(C(=O)NCCCCN2CCC(c3ccc4c(c3OC)CCCC4)CC2)ccc1-c1ccc(C(F)(F)F)cc1	100%	60%	100%
CCC(=O)Oc1ccc(NC(=O)c2cccc(OC)c2)cc1	98%	3%	17%
CCn1c2ccccc2c2cc(Cc3cnc(N)nc3N)ccc21.Cl	94%	0%	28%
N#CCCN1CCN(Cc2ccc(-c3ccc(-c4nc5cc(F)ccc5[nH]4)s3)cc2)CC1.O=C(O)C(F)(F)F	99%	38%	58%
CCOC(=O)Cn1ccc2c(NCc3ccccc3)nc(C)nc21	96%	0%	64%
CCN(CC)CCN(Cc1ccc(-c2ccc(C(F)(F)F)cc2)cc1)C(=O)Cn1c(CCc2cc(F)cc(F)c2F)nc(=O)c2ccccc21.O=C(O)C(O)C(O)C(=O)O	100%	77%	36%
CCc1cc2c(O)c([N+](=O)[O-])c(=O)oc2cc1OCCCCCOc1cc2oc(=O)c([N+](=O)[O-])c(O)c2cc1CC	99%	0%	11%
O=C(Nc1ccc(OC2CCN(Cc3ccsc3)CC2)c(Cl)c1)c1cccs1.O=C(O)C(F)(F)F	94%	93%	16%
COc1cc(C2=NN(S(=O)(=O)c3c(Cl)cc(Cl)cc3Cl)CCCC2)ccc1Cl	98%	97%	3%
CN(c1ccc(NC(=O)Nc2cc(C(C)(C)C)on2)cc1)c1ccnc(NCCN2CCOCC2)n1.O=C(O)C(F)(F)F	95%	18%	51%
CCCCCCCc1c(C)nc2cccc(OC)c2c1O	95%	47%	43%
O=C(N[C@@H](Cc1ccccc1)C(=O)NC1CCCCC1)c1ccc(O)c(-c2ccc(Cl)c(Cl)c2)c1	98%	99%	0%
COc1cc(Cc2cnc(N)nc2N)cc(OCCCCCC(=O)O)c1OC.Cl	95%	2%	0%
Cc1ccc(/C=C/C(=O)NC2CCC(N3CCC(c4ccccc4C)CC3)CC2)cc1F (stereo not given)	96%	18%	51%
CCCc1cc(=O)[nH]c(-n2nc(C)cc2NC(=O)CC(c2ccccc2)c2ccccc2)n1	97%	88%	39%
CC(=O)Nc1ccc(C(=O)N2CCN(c3ccnc4cc(Cl)ccc34)CC2)cc1.O=C(O)C(F)(F)F	93%	43%	2%
CCCCN(CCCC)Cc1cc2ccccc2cc1O.Cl	100%	98%	9%
O=c1cc(NCCC(CNCc2ccc(Br)o2)NCc2cc(Br)cc(Br)c2)[nH]c2ccccc12 (stereo not given)	98%	90%	2%
Cc1ccc(CNC(=O)[C@H](CCCN)Nc2cc(C)nc(Nc3ccccc3)n2)cc1.O=C(O)C(F)(F)F	90%	0%	0%
CC(C)Sc1nc2c(c(=O)n1Cc1ccco1)C1(CCCC1)Cc1ccccc1-2	98%	10%	8%
